From PubChem BioAssay AID1159580 (chemical genetic matrix, 2015)
Several values for one entry are separate records, joined by “and”; a condition that tells them apart may be missing. Identical values can stand only once. The whole screen tested about 5,500 compounds, of which about 2,000 (36%) were called active. Roughly 18% stayed inconclusive and do not appear here. No stated cut-off is given here; in the data, active means normalized growth mostly below about 0.91 (no sharp cut-off); inconclusive means no clear call, values can overlap the other calls; inactive means mostly above about 0.92. This is one part of the list.

Test: chemical genetic growth profiling, strain panel (AID 1159580);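 further: tested at 20 µM; growth read once vehicle control cultures reached saturation at 30 °C; 1 = growth at the plate median or of vehicle wells; lower values mean less growth of the strain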
Details: S. cerevisiae deletion strains, growth OD

Measured: normalized growth

O=c1cc(-c2ccc(O)cc2)oc2cc(O[C@@H]3O[C@H](CO)[C@@H](O)[C@H](O)[C@H]3O[C@@H]3OC[C@](O)(CO)[C@H]3O)cc(O)c12
inactive: locus YAL013W, strain DEP1, hits give low values 1.01 | locus YAL021C, strain ccr4, hits give low values 0.998 | locus YAL026C, strain drs2, hits give low values 1 | locus YAL030W, strain snc1, hits give low values 1 | locus YBL061C, strain skt5, hits give low values 1.02 | locus YBR009C, strain hhf1, hits give low values 1.01 | locus YBR021W, strain FUR4, hits give low values 0.99 | locus YBR023C, strain chs3, hits give low values 1.01 | locus YBR171W, strain sec66, hits give low values 0.982 | locus YBR229C, strain ROT2, hits give low values 1.01 | locus YBR231C, strain swc5, hits give low values 1.01 | locus YBR279W, strain paf1, hits give low values 1.01 | locus YCL011C, strain gbp2, hits give low values 1.01 | locus YCL016C, strain dcc1, hits give low values 1 | locus YCL029C, strain bik1, hits give low values 0.985 | locus YCL061C, strain MRC1, hits give low values 1.01 | locus YCL069W, strain vba3, hits give low values 0.994 | locus YCR088W, strain abp1, hits give low values 0.998 | locus YDL005C, strain med2, hits give low values 1 | locus YDL035C, strain GPR1, hits give low values 1.01 | locus YDL040C, strain nat1, hits give low values 0.997 | locus YDL074C, strain BRE1, hits give low values 1.02 | locus YDL101C, strain DUN1, hits give low values 1.02 | locus YDL134C, strain PPH21, hits give low values 1.03 | locus YDL185W, strain tfp1, hits give low values 0.981 | locus YDL192W, strain arf1, hits give low values 0.998 | locus YDR001C, strain nth1, hits give low values 1 | locus YDR069C, strain doa4, hits give low values 1.01 | locus YDR101C, strain arx1, hits give low values 0.963 | locus YDR137W, strain rgp1, hits give low values 1.01 | locus YDR159W, strain sac3, hits give low values 1.01 | locus YDR162C, strain NBP2, hits give low values 1.03 | locus YDR195W, strain ref2 0.991 | locus YDR297W, strain sur2, hits give low values 1.01 | locus YDR318W, strain mcm21, hits give low values 1.01 | locus YDR334W, strain swr1, hits give low values 1.01 | locus YDR335W, strain msn5, hits give low values 1.01 | locus YDR388W, hits give low values 0.981 | locus YDR392W, strain spt3, hits give low values 1.01 | locus YDR502C, strain sam2, hits give low values 0.993 | locus YEL003W, strain gim4, hits give low values 1.01 | locus YEL037C, strain rad23, hits give low values 0.999 | locus YEL061C, strain CIN8 (second series), hits give low values 1 | locus YEL061C, strain CIN8, hits give low values 1.01 | locus YER015W, strain faa2, hits give low values 1.01 | locus YER016W, strain bim1, hits give low values 1.01 | locus YER110C, hits give low values 0.984 | locus YER111C, strain swi4, hits give low values 1 | locus YER155C, strain BEM2 (second series), hits give low values 1.02 | locus YER155C, strain BEM2, hits give low values 1.01 | locus YER167W, strain BCK2, hits give low values 1.01 | locus YFR010W, strain ubp6, hits give low values 1.02 | locus YGL078C, strain dbp3, hits give low values 0.997 | locus YGL086W, strain mad1, hits give low values 0.984 | locus YGL167C, strain pmr1, hits give low values 1.01 | locus YGL173C, strain kem1, hits give low values 1.02 | locus YGL227W, strain vid30, hits give low values 0.994 | locus YGL240W, strain doc1, hits give low values 1.01 | locus YGL248W, strain PDE1, hits give low values 1.05 | locus YGL253W, strain hxk2, hits give low values 0.998 | locus YGR135W, strain pre9, hits give low values 0.989 | locus YGR252W, strain gcn5, hits give low values 1.04 | locus YHR013C, strain ard1, hits give low values 0.988 | locus YHR027C, strain rpn1, hits give low values 1.01 | locus YHR030C, strain SLT2, hits give low values 1.01 and 0.992 | locus YHR079C, strain IRE1 (second series), hits give low values 0.982 | locus YHR079C, strain IRE1, hits give low values 0.983 | locus YHR094C, strain hxt1, hits give low values 0.984 | locus YHR129C, strain ARP1, hits give low values 1.01 | locus YHR142W, strain chs7, hits give low values 1.01 | locus YHR200W, strain rpn10, hits give low values 0.995 | locus YIL066C, strain RNR3, hits give low values 1.02 | locus YIL073C, strain SPO22, hits give low values 1.01 | locus YIL125W, strain kgd1, hits give low values 0.989 | locus YIR030C, strain dcg1, hits give low values 1 | locus YJL092W, strain hpr5, hits give low values 1 | locus YJL095W, strain BCK1 (second series), hits give low values 1.01 | locus YJL095W, strain BCK1, hits give low values 1.06 and 1.01 | locus YJL115W, strain asf1, hits give low values 0.99 | locus YJL129C, strain trk1, hits give low values 0.998 | locus YJL134W, strain LCB3, hits give low values 1.01 | locus YJL154C, strain vps35, hits give low values 1 | locus YJL164C, strain tpk1, hits give low values 1.02 | locus YJL166W, strain qcr8, hits give low values 1.01 | locus YJL168C, strain set2, hits give low values 0.994 | locus YJL187C, strain SWE1 (second series), hits give low values 1.02 | locus YJL187C, strain SWE1, hits give low values 1.01 | locus YJR043C, strain POL32, hits give low values 1.03 | locus YJR066W, strain TOR1, hits give low values 0.982
